Values without a mark were called inactive. The call rests on the fitted dose curve; in most records, active means well fitted curve in the direction sought with a large enough effect; inactive means no such curve, though single readings can be large or run the other way.
Target: L-lactate dehydrogenase A chain (human) (UniProt V9HWB9)
Experiment: Extended Characterization of HPGD Inhibitors: Counterscreen Against LDHA
Conditions: LDHA enzyme, diaphorase/resazurin coupled fluorescence; series mostly up to 57.1 µM; activity change, negative = inhibition: at the top concentration
Description: The central role of HPGD is to inactivate prostaglandins such as prostaglandin E2 (PGE2) or prostaglandin D2 (PGD2). These prostaglandins are involved in a number of processes, including inflammation, differentiation, and cellular signaling, which makes HPGD an important target for pharmacological intervention. A number of prostaglandins of particular biological interest have been identified as substrates of HPGD. […] Over-production of PGE2 has been reported to promote tumor-associated neovascularization, cell proliferation, and tumor growth. […] In order to further characterize the compounds, we ran them against an LDHA counterscreen. LDHA converts pyruvate to lactate while regenerating NAD+ from NADH. LDHA enzymatic activity is then coupled to the activity of diaphorase, which reversibly catalyzes the reaction of […] while simultaneously reducing resazurin to the fluorescent resorufin. This change in fluorescence signal (excitation 544 nm; emission, 590 nm) was monitored using the ViewLux CCD imager (Perkin Elmer). Data were normalized against no enzyme control wells and no compound control wells. NIH Chemical Genomics Center [NCGC] NIH Molecular Libraries Probe Centers Network [MLPCN] MLPCN Grant: MH084681 Assay Submitter (PI): Structural Genomics Consortium
3 uL of LDHA enzyme in assay buffer are added to plate before 23 nL of compound/control are pinned into the solution. After a 15 min incubation, 1 uL of NADH (60 uM final) and sodium pyruvate (160 uM final) are added, incubated at 8 min at RT before another 1 uL of Diaphorase / Resazurin is added. The plate is read on the ViewLux after a 10 min RT incubation

SMILES | activity change, negative = inhibition [%]
Cc1cc(-c2nnc3n2CCCCC3)c(C)n1-c1cccc(Cl)c1 | 9.93
O=C(c1ccc2c(c1)ncn2-c1cccc(Cl)c1)N1CCCCC1 | 6.78
O=C(c1ccc2c(c1)ncn2-c1cccc(C(F)(F)F)c1)N1CCCCC1 | 0.565
Cc1cc(-c2nnc3n2CCCCC3)c(C)n1-c1cccc(C(F)(F)F)c1 | 4.3
Cc1cccc(-n2cnc3cc(C(=O)N4CCCC(C(F)(F)F)C4)ccc32)c1 (stereo not given) | -12.2
Cc1cccc(-n2cnc3cc(C(=O)N4CCCC(C)(C)C4)ccc32)c1 | 4.22
Cc1ccc(-n2c(C)cc(-c3nnc4n3CCCCC4)c2C)cc1 | 1.62
COc1ccc(-n2cnc3cc(C(=O)N4CCCCC4)ccc32)cc1 | -0.645
Cc1cc(-c2nnc3n2CCCCC3)c(C)n1-c1ccc(Cl)c(Cl)c1 | 3.58
Cc1cc(-c2nnc3n2CCCCC3)c(C)n1-c1cccc(C#N)c1 | 8.07

From PubChem BioAssay AID743169 (National Center for Advancing Translational Sciences (NCATS), 2013)
